The full list was thinned out, with hits kept by preference.
ST2 IL33 inh: blocks human ST2 binding to IL-33 | AlphaLISA ST2-Fc/biotin-IL-33 interaction, 1 h | inhibition, % for hits at 17 µM | 78,000 compounds, 2.3% hits | AID 1259354; in the data active = inhibition above about 30%
Numbers stand for hits; . = inactive.

SMILES	ST2 IL33 inh
CN(C)CCCn1c(-c2ccc([N+](=O)[O-])cc2)csc1=Nc1ccccc1	51%
O=S(=O)(c1cccc2nsnc12)N1CCN(C23CC4CC(CC(C4)C2)C3)CC1	.
CCOC(=O)C1CCN(C(=O)C2c3ccccc3Oc3ccccc32)CC1	.
O=C(CNS(=O)(=O)c1ccc(Br)s1)N1CCN(Cc2ccccc2)CC1	.
N#Cc1ccccc1N=Cc1cc2c(cc1[N+](=O)[O-])OCO2	.
Cc1csc(NC(=O)c2ccc(COc3ccc(Cl)cc3Cl)o2)n1	.
C(=C\c1nnc(-c2ccccc2)o1)/c1ccccc1	34%
O=C(O)c1ccc2ccccc2n1	.
Cc1ccc(S(=O)(=O)N=C(N)NC#N)cc1	.
COc1ccc(Br)cc1/C=C1/SC(N2CCOCC2)=NC1=O	.
Cc1cccc(NC(=O)CC(=O)NC2(c3cc(F)ccc3F)CC2)c1C	.
O=C1C=CC(=NS(=O)(=O)c2ccccc2)C=C1Br	31.0%
CCCOc1cccc(C(=O)Nc2ccccc2Cl)c1	.
COc1cccc(-c2ncnn2-c2sc3c(c2C#N)CCCCC3)c1OC	.
COc1ccc(Cn2cc(C(=O)N3CCC(CCc4ccccc4)CC3)nn2)cc1	.
NC(=O)c1cc(-c2cccc(C(=O)O)c2)cs1	.
CCc1oc(C(=O)N2CCOC(C(F)(F)F)C2)cc1CN(CC)CC (stereo unspecified)	.
COc1ccc(Nc2nnc(-c3ccc(C)c(S(=O)(=O)N(C)C)c3)c3ccccc23)cc1	.
COCCOC(=O)C1=C(C)N(C)C(=O)NC1c1ccccc1F (stereo unspecified)	.
O=Cc1ccc(-c2ccc(Br)cc2C(=O)O)o1	.
COC(=O)c1c[nH]n2c(=O)c(Cc3ccccc3C)c(C)nc12	53%
COc1cccc(NC(=O)/C(C#N)=C\c2cn(Cc3ccc(C)cc3)c3ccccc23)c1	30%
COc1cc2c(cc1OC)CN(Cc1cccc([N+](=O)[O-])c1)CC2	.
CCN(CC)c1ccc(NC(=O)Cc2ccccc2)cc1	36.0%
O=C(Nc1nc(-c2ccccn2)cs1)c1ccc(S(=O)(=O)N2CCOCC2)cc1	.
SMILES	ST2 IL33 inh
CN(CCCC(=O)O)c1nc(-c2cccc([N+](=O)[O-])c2)cs1	.
Cc1c(Cl)cccc1NC(=O)C(NS(=O)(=O)c1cccs1)C(C)C (stereo unspecified)	.
COc1ccccc1/C=C/C1=NC(=C\c2ccc(Cl)cc2)/C(=O)O1	.
Cc1nc2sccn2c1C(=O)N1[C@H]2CCNC[C@@H]1CC2	.
Cc1cc(C)c(S(=O)(=O)N2CCCCC2)cc1S(=O)(=O)N1CCCCC1	.
CC(NC(=O)C(NS(=O)(=O)c1ccc2c(c1)oc(=O)n2C)C(C)C)c1ccccc1 (stereo unspecified)	.
CCCCOc1ccc(C2=N/C(=C\c3ccc(N(C)C)cc3)C(=O)O2)cc1	37%
CCOc1cc(C2Nc3cc(C)c(C)cc3NC3=C2C(=O)CC(C)(C)C3)ccc1OC(=O)C1CC1 (stereo unspecified)	.
O=C(O)c1c[nH]c2ccc(S(=O)(=O)N3CCN(c4ncccn4)CC3)cc2c1=O	.
c1ccc(CN2CC[C@H](c3nnc(-c4ccco4)o3)C2)cc1	.
CC(=O)N(C1=C(N(C)C)C(=O)c2ccccc2C1=O)c1cccc(Cl)c1	31.0%
C/C(=C\c1nsc(Nc2ccc(Cl)cc2)n1)NCc1ccc2c(c1)OCO2	.
COc1ccc2nc3oc(C(=O)Nc4cc(OC)c(OC)c(OC)c4)cc3cc2c1	.
COC(=O)c1c(NC(=O)C2CC2c2ccccc2)sc2c1CCCC2 (stereo unspecified)	.
O=S(=O)(Nc1ccc(Cl)cc1)c1cccc2cccnc12	.
O=C1C(Nc2ccc(O)cc2)=CC(=NS(=O)(=O)c2ccc(Cl)cc2)c2ccccc21	87%
CCc1ccc(S(=O)(=O)N(CC)CC)cc1	.
CC(=O)N1CCc2cc(Br)cc(S(=O)(=O)CC(=O)Nc3cc(C)ccc3C)c21	.
CN1CCC2(CCCN(C(=O)c3cc(=O)c4ccccc4[nH]3)CC2)CC1	.
CN(C)c1ccc(NC(=O)Nc2ccc3nc(-c4ccccn4)c(-c4ccccn4)nc3c2)cc1	.
CCN(c1ccccc1)S(=O)(=O)c1ccc(OC)c(OC)c1	.
O=C(NC[C@H]1O[C@@H](CC(=O)N2CCCC2)[C@H](O)[C@@H]1O)NC1CCCCC1	.
O=C1C(N2CCOCC2)=CC(=NS(=O)(=O)c2ccc(Cl)cc2)c2ccccc21	71%
CCCCN(CC)S(=O)(=O)c1ccc2[nH]c(=O)cc(C(=O)NCc3ccco3)c2c1	.
COc1cccc(NC(=O)c2ccc(=O)n(Cc3ccc(F)cc3)c2)c1	.
CC1(C)CC(=O)C(C(C2=C(O)CC(C)(C)CC2=O)c2cccc(O)c2)C(=O)C1 (stereo unspecified)	.
Cc1ccc(C(=O)C2=C(O)C(=O)N(Cc3ccco3)C2c2ccc(F)cc2)o1 (stereo unspecified)	.
COc1ccc(-c2nnc(/C=C/c3ccccc3)o2)cc1	.
O=S(=O)(c1ccc(F)cc1)c1ccc(-c2ccccc2)cc1	.
O=C(Nc1cc(Cl)cc(Cl)c1)c1ccccc1Cl	.

Screening results (PubChem BioAssay)
